In PubChem BioAssay (NCATS):
Records with an inconclusive call do not appear. Entries that show only a call come without a potency. Active and inactive are the calls of the source. Calls come from the whole dose curve; as a rule, active = well fitted inhibition curve with a large enough effect; inconclusive = small, poorly fitted or top-dose-only effect; inactive = flat fitted curve, though single readings scatter.

system: GB4; experiment: qHTS profiling for inhibitors of Plasmodium falciparum proliferation (AID 504749); note: nearly all actives have a fitted effect of over 60% in size; settings: P. falciparum in erythrocytes, SYBR Green DNA, 72 h; series mostly up to 12.8 µM
In short: (§1)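 Readout was DNA-dye fluorescence from lysed cultures, ex 485/em 535 nm. Parasitized red cells had grown 72 h with compound; data scaled between 0.29 uM artemisinin and DMSO wells and corrected using vehicle-only plates.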

Row | Structure (SMILES) | Potency
1 | C[N+](C)(C)CC(O)CC(=O)O (stereo unspecified) | inactive
2 | CN1CCCC[C@@H]1CCN1c2ccccc2Sc2ccc(S(C)=O)cc21 (stereo partly specified) | inactive
3 | O=C(Cc1cccs1)NC1C(=O)N2C(C(=O)[O-])=C(C[n+]3ccccc3)CSC12 (stereo unspecified) | inactive
4 | C[C@@H]1CCC[C@H](C)N1NC(=O)c1ccc(Cl)c(S(N)(=O)=O)c1 | inactive

system: HB3; experiment: as above; settings: P. falciparum in erythrocytes, SYBR Green DNA, 72 h; series mostly up to 12.8 µM
In short: as §1

Row | Structure (SMILES) | Potency
5 | C[N+](C)(C)CC(O)CC(=O)O (stereo unspecified) | inactive
6 | CN1CCCC[C@@H]1CCN1c2ccccc2Sc2ccc(S(C)=O)cc21 (stereo partly specified) | inactive
7 | O=C(Cc1cccs1)NC1C(=O)N2C(C(=O)[O-])=C(C[n+]3ccccc3)CSC12 (stereo unspecified) | inactive
8 | CN(C)CC/C=C1\c2ccccc2CSc2ccccc21 | inactive
9 | C[C@@H]1CCC[C@H](C)N1NC(=O)c1ccc(Cl)c(S(N)(=O)=O)c1 | inactive
10 | CC(C)N1CCN(c2ccc(OC[C@@H]3CO[C@@](Cn4cncn4)(c4ccc(Cl)cc4Cl)O3)cc2)CC1 | inactive

system: ICS; experiment: as above; settings: P. falciparum in erythrocytes, SYBR Green DNA, 72 h; series mostly up to 12.8 µM
In short: as §1

Row | Structure (SMILES) | Potency
11 | C[N+](C)(C)CC(O)CC(=O)O (stereo unspecified) | inactive
12 | O=C(Cc1cccs1)NC1C(=O)N2C(C(=O)[O-])=C(C[n+]3ccccc3)CSC12 (stereo unspecified) | inactive
13 | C[C@@H]1CCC[C@H](C)N1NC(=O)c1ccc(Cl)c(S(N)(=O)=O)c1 | inactive
14 | CC(C)N1CCN(c2ccc(OC[C@@H]3CO[C@@](Cn4cncn4)(c4ccc(Cl)cc4Cl)O3)cc2)CC1 | inactive

system: JCK; experiment: as above; settings: P. falciparum in erythrocytes, SYBR Green DNA, 72 h; series mostly up to 12.8 µM
In short: as §1

Row | Structure (SMILES) | Potency
15 | C[N+](C)(C)CC(O)CC(=O)O (stereo unspecified) | inactive
16 | CN1CCCC[C@@H]1CCN1c2ccccc2Sc2ccc(S(C)=O)cc21 (stereo partly specified) | inactive
17 | O=C(Cc1cccs1)NC1C(=O)N2C(C(=O)[O-])=C(C[n+]3ccccc3)CSC12 (stereo unspecified) | inactive
18 | CN(C)CC/C=C1\c2ccccc2CSc2ccccc21 | inactive
19 | C[C@@H]1CCC[C@H](C)N1NC(=O)c1ccc(Cl)c(S(N)(=O)=O)c1 | inactive
20 | CC(C)N1CCN(c2ccc(OC[C@@H]3CO[C@@](Cn4cncn4)(c4ccc(Cl)cc4Cl)O3)cc2)CC1 | inactive

system: N140; experiment: as above; settings: P. falciparum in erythrocytes, SYBR Green DNA, 72 h; series mostly up to 12.8 µM
In short: as §1

Row | Structure (SMILES) | Potency
21 | C[N+](C)(C)CC(O)CC(=O)O (stereo unspecified) | inactive
22 | CN1CCCC[C@@H]1CCN1c2ccccc2Sc2ccc(S(C)=O)cc21 (stereo partly specified) | inactive
23 | O=C(Cc1cccs1)NC1C(=O)N2C(C(=O)[O-])=C(C[n+]3ccccc3)CSC12 (stereo unspecified) | inactive
24 | C[C@@H]1CCC[C@H](C)N1NC(=O)c1ccc(Cl)c(S(N)(=O)=O)c1 | inactive
25 | CC(C)N1CCN(c2ccc(OC[C@@H]3CO[C@@](Cn4cncn4)(c4ccc(Cl)cc4Cl)O3)cc2)CC1 | inactive

system: P93_24; experiment: as above; settings: P. falciparum in erythrocytes, SYBR Green DNA, 72 h; series mostly up to 12.8 µM
In short: as §1

Row | Structure (SMILES) | Potency
26 | C[N+](C)(C)CC(O)CC(=O)O (stereo unspecified) | inactive
27 | CN1CCCC[C@@H]1CCN1c2ccccc2Sc2ccc(S(C)=O)cc21 (stereo partly specified) | inactive
28 | O=C(Cc1cccs1)NC1C(=O)N2C(C(=O)[O-])=C(C[n+]3ccccc3)CSC12 (stereo unspecified) | inactive
29 | C[C@@H]1CCC[C@H](C)N1NC(=O)c1ccc(Cl)c(S(N)(=O)=O)c1 | inactive

system: P94_40; experiment: as above; settings: P. falciparum in erythrocytes, SYBR Green DNA, 72 h; series mostly up to 12.8 µM
In short: as §1

Row | Structure (SMILES) | Potency
30 | C[N+](C)(C)CC(O)CC(=O)O (stereo unspecified) | inactive
31 | CN1CCCC[C@@H]1CCN1c2ccccc2Sc2ccc(S(C)=O)cc21 (stereo partly specified) | inactive
32 | O=C(Cc1cccs1)NC1C(=O)N2C(C(=O)[O-])=C(C[n+]3ccccc3)CSC12 (stereo unspecified) | inactive
33 | C[C@@H]1CCC[C@H](C)N1NC(=O)c1ccc(Cl)c(S(N)(=O)=O)c1 | inactive
34 | CC(C)N1CCN(c2ccc(OC[C@@H]3CO[C@@](Cn4cncn4)(c4ccc(Cl)cc4Cl)O3)cc2)CC1 | inactive

system: PAD; experiment: as above; settings: P. falciparum in erythrocytes, SYBR Green DNA, 72 h; series mostly up to 12.8 µM
In short: as §1

Row | Structure (SMILES) | Potency
35 | C[N+](C)(C)CC(O)CC(=O)O (stereo unspecified) | inactive
36 | CN1CCCC[C@@H]1CCN1c2ccccc2Sc2ccc(S(C)=O)cc21 (stereo partly specified) | inactive
37 | O=C(Cc1cccs1)NC1C(=O)N2C(C(=O)[O-])=C(C[n+]3ccccc3)CSC12 (stereo unspecified) | inactive
38 | CN(C)CC/C=C1\c2ccccc2CSc2ccccc21 | inactive
39 | C[C@@H]1CCC[C@H](C)N1NC(=O)c1ccc(Cl)c(S(N)(=O)=O)c1 | inactive
40 | CC(C)N1CCN(c2ccc(OC[C@@H]3CO[C@@](Cn4cncn4)(c4ccc(Cl)cc4Cl)O3)cc2)CC1 | inactive

system: PC15; experiment: as above; settings: P. falciparum in erythrocytes, SYBR Green DNA, 72 h; series mostly up to 12.8 µM
In short: as §1

Row | Structure (SMILES) | Potency
41 | C[N+](C)(C)CC(O)CC(=O)O (stereo unspecified) | inactive
42 | CN1CCCC[C@@H]1CCN1c2ccccc2Sc2ccc(S(C)=O)cc21 (stereo partly specified) | inactive
43 | O=C(Cc1cccs1)NC1C(=O)N2C(C(=O)[O-])=C(C[n+]3ccccc3)CSC12 (stereo unspecified) | inactive
44 | CN(C)CC/C=C1\c2ccccc2CSc2ccccc21 | inactive
45 | C[C@@H]1CCC[C@H](C)N1NC(=O)c1ccc(Cl)c(S(N)(=O)=O)c1 | inactive
46 | CC(C)N1CCN(c2ccc(OC[C@@H]3CO[C@@](Cn4cncn4)(c4ccc(Cl)cc4Cl)O3)cc2)CC1 | inactive

system: PC26; experiment: as above; settings: P. falciparum in erythrocytes, SYBR Green DNA, 72 h; series mostly up to 12.8 µM
In short: as §1

Row | Structure (SMILES) | Potency
47 | C[N+](C)(C)CC(O)CC(=O)O (stereo unspecified) | inactive
48 | CN1CCCC[C@@H]1CCN1c2ccccc2Sc2ccc(S(C)=O)cc21 (stereo partly specified) | inactive
49 | O=C(Cc1cccs1)NC1C(=O)N2C(C(=O)[O-])=C(C[n+]3ccccc3)CSC12 (stereo unspecified) | inactive
50 | C[C@@H]1CCC[C@H](C)N1NC(=O)c1ccc(Cl)c(S(N)(=O)=O)c1 | inactive
51 | CC(C)N1CCN(c2ccc(OC[C@@H]3CO[C@@](Cn4cncn4)(c4ccc(Cl)cc4Cl)O3)cc2)CC1 | inactive
